Source: PMC7862700, “An all-to-all approach to the identification of sequence-specific readers for epigenetic DNA modifications on cytosine”

Assays:
Test in all cases: DAPPL (digital affinity profiling via proximity ligation, sequencing); 10 mM Tris-HCl pH 7.5, 50 mM NaCl, 1 mM DTT, 4% glycerol, room temperature, 30 min; GST-TFs on glutathione beads, 16-mer random dsDNA library, 0.1% formaldehyde crosslink after washing; high values mean tight binding
[1] = molecular target: T1, FEV (Homo sapiens, UniProt Q99581 1-238); settings: protein: recombinant; tags: N-terminal GST; dsDNA, one strand shown
T1 sequence: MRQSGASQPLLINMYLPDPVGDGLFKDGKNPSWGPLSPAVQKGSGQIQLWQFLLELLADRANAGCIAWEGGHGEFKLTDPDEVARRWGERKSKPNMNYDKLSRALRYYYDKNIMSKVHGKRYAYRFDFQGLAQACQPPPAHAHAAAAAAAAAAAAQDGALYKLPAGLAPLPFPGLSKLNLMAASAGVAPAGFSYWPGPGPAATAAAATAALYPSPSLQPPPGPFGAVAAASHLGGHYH
Summary of the method: (§1)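 Human transcription factors fused to GST were expressed in yeast, captured on glutathione beads, given DNA barcodes and pooled with a GST-only negative control. Pools were incubated with 200 nmole of a 16-mer random double-stranded DNA library in Tris/NaCl/DTT/glycerol buffer at room temperature for 30 min. They were then washed, crosslinked with 0.1% formaldehyde, proximity-ligated (BsaI/T4 ligase, 1 h, 37 °C), PCR-amplified and sequenced on an Illumina NextSeq500. Binding signal is each 6-mer's read frequency for a factor divided by its frequency for the GST control.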

[2] = molecular target: ETV5 (Homo sapiens, UniProt P41161 1-510); settings: protein: recombinant; tags: N-terminal GST; dsDNA, one strand shown
Summary of the method: as §1

[3] = molecular target: HSF1 (Homo sapiens, UniProt Q00613 1-529); settings: protein: recombinant; tags: N-terminal GST; chain copies: 3; dsDNA, one strand shown
Summary of the method: as §1

[4] = molecular target: T2, SPIC (Homo sapiens, UniProt Q8N5J4 1-248); settings: protein: recombinant; tags: N-terminal GST; dsDNA, one strand shown
T2 sequence: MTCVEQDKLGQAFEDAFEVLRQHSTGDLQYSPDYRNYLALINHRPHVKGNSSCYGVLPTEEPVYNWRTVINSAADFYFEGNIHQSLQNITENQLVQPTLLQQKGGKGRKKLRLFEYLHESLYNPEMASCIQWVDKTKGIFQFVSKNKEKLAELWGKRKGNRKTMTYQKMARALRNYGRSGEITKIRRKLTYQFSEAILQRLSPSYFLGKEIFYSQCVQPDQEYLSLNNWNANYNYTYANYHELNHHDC
Summary of the method: as §1

[5] = molecular target: ELF4 (Homo sapiens, UniProt Q99607 1-663); settings: protein: recombinant; tags: N-terminal GST; dsDNA, one strand shown
Summary of the method: as §1

[6] = molecular target: T3, ELK4 (Homo sapiens, UniProt P28324-2 1-405); settings: protein: recombinant; tags: N-terminal GST; dsDNA, one strand shown
T3 sequence: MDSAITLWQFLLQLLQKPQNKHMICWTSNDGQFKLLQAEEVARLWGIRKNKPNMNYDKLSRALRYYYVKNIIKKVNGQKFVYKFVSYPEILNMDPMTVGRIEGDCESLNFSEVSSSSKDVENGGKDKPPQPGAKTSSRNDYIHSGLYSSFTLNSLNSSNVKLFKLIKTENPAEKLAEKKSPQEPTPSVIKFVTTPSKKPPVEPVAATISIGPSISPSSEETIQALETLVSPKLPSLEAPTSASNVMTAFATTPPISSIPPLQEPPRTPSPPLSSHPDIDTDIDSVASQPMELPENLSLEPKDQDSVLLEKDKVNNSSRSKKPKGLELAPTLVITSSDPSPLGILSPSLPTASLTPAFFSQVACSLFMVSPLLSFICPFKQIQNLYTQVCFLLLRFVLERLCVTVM
Summary of the method: as §1

[7] = molecular target: T4, ETV2 (Homo sapiens, UniProt O00321 1-342); settings: protein: recombinant; tags: N-terminal GST; dsDNA, one strand shown
T4 sequence: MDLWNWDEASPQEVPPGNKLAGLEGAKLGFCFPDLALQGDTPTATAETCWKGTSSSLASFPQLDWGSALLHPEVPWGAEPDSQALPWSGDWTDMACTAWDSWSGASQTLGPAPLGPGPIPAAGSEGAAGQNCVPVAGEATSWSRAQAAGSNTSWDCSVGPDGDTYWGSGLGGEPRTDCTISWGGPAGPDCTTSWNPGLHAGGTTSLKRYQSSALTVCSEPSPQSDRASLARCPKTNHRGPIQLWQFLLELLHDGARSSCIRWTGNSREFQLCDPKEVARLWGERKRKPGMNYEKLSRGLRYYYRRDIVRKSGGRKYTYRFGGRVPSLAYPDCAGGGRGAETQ
Summary of the method: as §1

[8] = molecular target: T5, ELF3 (Homo sapiens, UniProt P78545 1-371); settings: protein: recombinant; tags: N-terminal GST; dsDNA, one strand shown
T5 sequence: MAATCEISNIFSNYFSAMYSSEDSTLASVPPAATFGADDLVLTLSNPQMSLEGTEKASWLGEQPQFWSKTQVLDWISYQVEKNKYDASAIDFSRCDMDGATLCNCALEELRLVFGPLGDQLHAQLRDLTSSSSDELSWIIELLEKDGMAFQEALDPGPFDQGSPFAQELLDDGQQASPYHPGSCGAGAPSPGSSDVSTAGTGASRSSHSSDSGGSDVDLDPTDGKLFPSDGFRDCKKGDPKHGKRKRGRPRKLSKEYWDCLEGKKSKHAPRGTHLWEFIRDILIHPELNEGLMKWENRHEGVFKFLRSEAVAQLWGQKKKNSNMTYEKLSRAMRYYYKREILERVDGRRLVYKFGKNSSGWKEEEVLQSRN
Summary of the method: as §1

[9] = molecular target: CRX (Homo sapiens, UniProt O43186 1-299); settings: protein: recombinant; tags: N-terminal GST; dsDNA, one strand shown
Summary of the method: as §1

[10] = molecular target: ETV1 (Homo sapiens, UniProt P50549 1-477); settings: protein: recombinant; tags: N-terminal GST; dsDNA, one strand shown
Summary of the method: as §1

[11] = molecular target: T6, ERF (Homo sapiens, UniProt P50548 1-548); settings: protein: recombinant; tags: N-terminal GST; dsDNA, one strand shown
T6 sequence: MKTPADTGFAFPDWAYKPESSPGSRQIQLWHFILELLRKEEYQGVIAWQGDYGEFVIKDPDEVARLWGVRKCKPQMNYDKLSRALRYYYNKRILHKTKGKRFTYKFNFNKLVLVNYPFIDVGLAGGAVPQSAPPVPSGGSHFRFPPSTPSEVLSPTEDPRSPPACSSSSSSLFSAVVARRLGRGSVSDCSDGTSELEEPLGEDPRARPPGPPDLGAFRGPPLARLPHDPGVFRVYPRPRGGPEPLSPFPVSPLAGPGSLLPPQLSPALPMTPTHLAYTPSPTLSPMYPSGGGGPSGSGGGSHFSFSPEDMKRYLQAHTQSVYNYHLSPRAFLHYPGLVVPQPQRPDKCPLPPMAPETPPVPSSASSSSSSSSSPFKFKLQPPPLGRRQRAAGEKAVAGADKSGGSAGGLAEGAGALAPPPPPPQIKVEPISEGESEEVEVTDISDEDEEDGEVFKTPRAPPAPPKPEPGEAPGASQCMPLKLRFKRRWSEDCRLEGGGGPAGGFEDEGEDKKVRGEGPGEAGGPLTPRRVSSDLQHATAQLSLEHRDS
Summary of the method: as §1

[12] = molecular target: T7, ETV3L (Homo sapiens, UniProt Q6ZN32 1-361); settings: protein: recombinant; tags: N-terminal GST; dsDNA, one strand shown
T7 sequence: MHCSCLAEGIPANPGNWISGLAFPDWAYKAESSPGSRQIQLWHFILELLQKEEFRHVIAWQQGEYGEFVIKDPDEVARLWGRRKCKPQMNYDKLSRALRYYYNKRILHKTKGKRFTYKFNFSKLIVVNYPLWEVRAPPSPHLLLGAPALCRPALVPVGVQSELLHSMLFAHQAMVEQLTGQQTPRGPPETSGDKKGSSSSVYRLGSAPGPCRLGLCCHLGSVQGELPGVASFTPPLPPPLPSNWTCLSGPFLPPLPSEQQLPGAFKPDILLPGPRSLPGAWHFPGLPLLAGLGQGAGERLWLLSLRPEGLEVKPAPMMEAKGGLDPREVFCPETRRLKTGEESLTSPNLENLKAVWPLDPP
Summary of the method: as §1

[13] = molecular target: T8, ETS2 (Homo sapiens, UniProt P15036 1-469); settings: protein: recombinant; tags: N-terminal GST; dsDNA, one strand shown
T8 sequence: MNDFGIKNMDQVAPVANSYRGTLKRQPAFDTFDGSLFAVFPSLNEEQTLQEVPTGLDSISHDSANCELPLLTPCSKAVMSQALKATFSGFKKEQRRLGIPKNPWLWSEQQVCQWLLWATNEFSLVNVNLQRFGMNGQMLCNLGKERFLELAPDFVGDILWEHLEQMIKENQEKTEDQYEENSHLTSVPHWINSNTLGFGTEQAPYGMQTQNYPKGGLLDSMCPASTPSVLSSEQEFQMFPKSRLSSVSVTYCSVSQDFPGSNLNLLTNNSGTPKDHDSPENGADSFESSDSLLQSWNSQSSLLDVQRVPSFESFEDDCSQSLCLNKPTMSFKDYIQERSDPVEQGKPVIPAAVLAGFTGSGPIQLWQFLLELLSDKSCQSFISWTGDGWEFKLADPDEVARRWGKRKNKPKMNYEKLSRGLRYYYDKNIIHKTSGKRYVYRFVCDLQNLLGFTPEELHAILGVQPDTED
Summary of the method: as §1

[14] = molecular target: T9, SPDEF (Homo sapiens, UniProt O95238 1-335); settings: protein: recombinant; tags: N-terminal GST; dsDNA, one strand shown
T9 sequence: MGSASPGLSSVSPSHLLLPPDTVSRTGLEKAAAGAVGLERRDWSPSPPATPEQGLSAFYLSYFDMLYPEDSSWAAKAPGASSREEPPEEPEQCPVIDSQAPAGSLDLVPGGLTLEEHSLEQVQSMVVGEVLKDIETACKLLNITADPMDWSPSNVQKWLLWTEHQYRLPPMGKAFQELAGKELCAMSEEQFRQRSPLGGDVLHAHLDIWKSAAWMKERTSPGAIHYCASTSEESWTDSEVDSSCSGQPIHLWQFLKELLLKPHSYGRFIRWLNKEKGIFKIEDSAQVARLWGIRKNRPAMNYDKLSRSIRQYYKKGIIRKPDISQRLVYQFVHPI
Summary of the method: as §1

[15] = molecular target: T10, ETV7 (Homo sapiens, UniProt Q9Y603 1-341); settings: protein: recombinant; tags: N-terminal GST; dsDNA, one strand shown
T10 sequence: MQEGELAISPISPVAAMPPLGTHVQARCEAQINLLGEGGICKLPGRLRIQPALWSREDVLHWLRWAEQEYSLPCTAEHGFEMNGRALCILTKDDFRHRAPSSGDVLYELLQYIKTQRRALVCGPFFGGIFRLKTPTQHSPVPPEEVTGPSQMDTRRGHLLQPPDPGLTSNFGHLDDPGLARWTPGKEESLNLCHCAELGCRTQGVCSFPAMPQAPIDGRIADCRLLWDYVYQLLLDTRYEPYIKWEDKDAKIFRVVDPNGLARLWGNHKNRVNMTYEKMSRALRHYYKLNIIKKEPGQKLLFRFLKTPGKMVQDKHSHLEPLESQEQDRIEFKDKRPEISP
Summary of the method: as §1

[16] = molecular target: T11, ELF5 (Homo sapiens, UniProt Q9UKW6-2 1-255); settings: protein: recombinant; tags: N-terminal GST; dsDNA, one strand shown
T11 sequence: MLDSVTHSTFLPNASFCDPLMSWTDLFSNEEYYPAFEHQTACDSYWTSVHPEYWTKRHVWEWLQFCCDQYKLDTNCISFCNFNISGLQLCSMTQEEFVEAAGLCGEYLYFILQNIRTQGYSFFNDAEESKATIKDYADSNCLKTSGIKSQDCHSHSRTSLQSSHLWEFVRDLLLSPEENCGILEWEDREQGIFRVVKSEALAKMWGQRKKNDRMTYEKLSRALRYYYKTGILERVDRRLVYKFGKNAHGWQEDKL
Summary of the method: as §1

[17] = molecular target: T12, ETV3 (Homo sapiens, UniProt P41162-2 1-143); settings: protein: recombinant; tags: N-terminal GST; dsDNA, one strand shown
T12 sequence: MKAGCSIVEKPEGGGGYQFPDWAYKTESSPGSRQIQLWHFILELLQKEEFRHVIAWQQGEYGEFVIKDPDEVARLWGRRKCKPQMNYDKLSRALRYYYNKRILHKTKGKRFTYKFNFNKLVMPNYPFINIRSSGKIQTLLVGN
Summary of the method: as §1

[18] = molecular target: ETV6 (Homo sapiens, UniProt P41212 1-452); settings: protein: recombinant; tags: N-terminal GST; dsDNA, one strand shown
Summary of the method: as §1

Chain of ETV6 (P41212 whole entry): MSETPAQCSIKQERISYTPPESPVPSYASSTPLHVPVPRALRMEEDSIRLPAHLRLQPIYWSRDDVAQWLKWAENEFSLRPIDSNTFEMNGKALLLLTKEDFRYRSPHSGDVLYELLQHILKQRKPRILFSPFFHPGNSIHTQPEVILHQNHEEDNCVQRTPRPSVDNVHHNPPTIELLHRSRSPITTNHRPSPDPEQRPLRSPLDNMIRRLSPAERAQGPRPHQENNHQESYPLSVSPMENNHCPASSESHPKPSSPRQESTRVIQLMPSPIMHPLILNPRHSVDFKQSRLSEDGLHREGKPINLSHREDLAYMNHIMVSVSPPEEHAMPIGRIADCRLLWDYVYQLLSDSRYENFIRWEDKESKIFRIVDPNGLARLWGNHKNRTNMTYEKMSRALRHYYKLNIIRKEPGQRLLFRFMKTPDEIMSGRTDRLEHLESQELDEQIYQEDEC
Chain of ETV1 (P50549 whole entry): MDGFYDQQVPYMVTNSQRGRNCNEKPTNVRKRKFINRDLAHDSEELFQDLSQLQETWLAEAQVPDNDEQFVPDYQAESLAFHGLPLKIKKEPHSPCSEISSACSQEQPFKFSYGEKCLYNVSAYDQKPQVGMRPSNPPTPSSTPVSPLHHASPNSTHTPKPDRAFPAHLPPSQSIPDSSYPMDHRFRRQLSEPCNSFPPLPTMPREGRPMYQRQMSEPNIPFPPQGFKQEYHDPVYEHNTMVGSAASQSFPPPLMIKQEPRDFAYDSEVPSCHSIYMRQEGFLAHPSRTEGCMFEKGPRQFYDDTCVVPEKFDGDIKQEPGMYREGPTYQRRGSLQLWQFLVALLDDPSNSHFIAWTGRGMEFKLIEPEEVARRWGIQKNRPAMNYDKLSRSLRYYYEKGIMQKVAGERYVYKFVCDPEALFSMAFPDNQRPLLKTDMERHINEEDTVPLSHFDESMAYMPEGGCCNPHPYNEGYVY
Chain of CRX (O43186 whole entry): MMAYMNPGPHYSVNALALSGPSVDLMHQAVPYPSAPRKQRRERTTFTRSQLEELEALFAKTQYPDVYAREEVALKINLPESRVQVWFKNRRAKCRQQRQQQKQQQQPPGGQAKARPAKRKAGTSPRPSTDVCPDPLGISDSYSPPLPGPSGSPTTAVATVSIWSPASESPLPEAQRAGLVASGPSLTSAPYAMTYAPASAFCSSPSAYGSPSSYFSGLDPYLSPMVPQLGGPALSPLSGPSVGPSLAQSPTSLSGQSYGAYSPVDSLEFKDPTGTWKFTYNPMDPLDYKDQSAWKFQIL
Chain of ELF4 (Q99607 whole entry): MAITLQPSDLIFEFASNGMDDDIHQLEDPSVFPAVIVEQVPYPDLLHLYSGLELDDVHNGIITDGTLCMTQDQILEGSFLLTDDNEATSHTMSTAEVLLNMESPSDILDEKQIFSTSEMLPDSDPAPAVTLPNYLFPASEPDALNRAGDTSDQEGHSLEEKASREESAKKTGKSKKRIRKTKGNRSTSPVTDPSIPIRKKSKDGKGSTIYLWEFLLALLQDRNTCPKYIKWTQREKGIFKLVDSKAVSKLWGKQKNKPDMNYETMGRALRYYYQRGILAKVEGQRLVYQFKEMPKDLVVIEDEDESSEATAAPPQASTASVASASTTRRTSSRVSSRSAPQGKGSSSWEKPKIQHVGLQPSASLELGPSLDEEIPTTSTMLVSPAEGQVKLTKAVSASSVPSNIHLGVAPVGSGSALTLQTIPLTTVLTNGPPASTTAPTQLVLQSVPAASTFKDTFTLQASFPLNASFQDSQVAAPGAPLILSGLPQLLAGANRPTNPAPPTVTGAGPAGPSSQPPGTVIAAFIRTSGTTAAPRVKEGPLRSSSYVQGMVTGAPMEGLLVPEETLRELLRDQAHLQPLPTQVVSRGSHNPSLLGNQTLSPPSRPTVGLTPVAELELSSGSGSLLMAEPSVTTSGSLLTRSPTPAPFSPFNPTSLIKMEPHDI
Chain of HSF1 (Q00613 whole entry): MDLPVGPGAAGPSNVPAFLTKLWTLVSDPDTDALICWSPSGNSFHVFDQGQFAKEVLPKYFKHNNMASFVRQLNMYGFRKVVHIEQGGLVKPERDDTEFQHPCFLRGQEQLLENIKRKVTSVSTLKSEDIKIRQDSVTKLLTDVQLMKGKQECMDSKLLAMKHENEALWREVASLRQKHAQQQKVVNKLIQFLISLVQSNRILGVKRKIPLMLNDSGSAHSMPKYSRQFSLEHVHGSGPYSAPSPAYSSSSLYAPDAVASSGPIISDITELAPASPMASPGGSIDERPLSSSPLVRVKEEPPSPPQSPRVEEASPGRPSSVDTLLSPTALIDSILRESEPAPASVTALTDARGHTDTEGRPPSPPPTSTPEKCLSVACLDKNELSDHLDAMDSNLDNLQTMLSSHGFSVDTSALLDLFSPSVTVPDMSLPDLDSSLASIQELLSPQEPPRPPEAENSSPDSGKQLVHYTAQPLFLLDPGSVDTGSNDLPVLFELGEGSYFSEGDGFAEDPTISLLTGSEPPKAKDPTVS
Chain of ETV5 (P41161 whole entry): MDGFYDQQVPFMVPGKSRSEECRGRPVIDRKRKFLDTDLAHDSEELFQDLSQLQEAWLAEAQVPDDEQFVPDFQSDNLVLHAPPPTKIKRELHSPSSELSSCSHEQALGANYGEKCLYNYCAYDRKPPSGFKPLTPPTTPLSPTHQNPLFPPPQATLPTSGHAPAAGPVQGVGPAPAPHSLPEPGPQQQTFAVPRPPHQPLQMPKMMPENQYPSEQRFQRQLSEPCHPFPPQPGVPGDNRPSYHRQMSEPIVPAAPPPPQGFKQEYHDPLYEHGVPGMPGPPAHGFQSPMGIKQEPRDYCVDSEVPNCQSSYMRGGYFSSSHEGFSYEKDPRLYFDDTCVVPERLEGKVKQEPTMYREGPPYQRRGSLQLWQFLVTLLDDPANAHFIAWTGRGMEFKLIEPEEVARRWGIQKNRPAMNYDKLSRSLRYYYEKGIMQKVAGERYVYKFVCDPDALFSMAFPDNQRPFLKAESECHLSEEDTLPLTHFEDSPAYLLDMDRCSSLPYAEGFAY

With CTGAAA the binding signal [1] was 1.25 fold enrichment (6-mer frequency, TF over GST control), the binding signal [2] was 1.22 fold enrichment (6-mer frequency, TF over GST control) and the binding signal [3] was 1.16 fold enrichment (6-mer frequency, TF over GST control). For the same sequence, the binding signal [4] was 1.35 fold enrichment (6-mer frequency, TF over GST control), the binding signal [5] was 1.13 fold enrichment (6-mer frequency, TF over GST control) and the binding signal [6] was 1.19 fold enrichment (6-mer frequency, TF over GST control). For the same sequence, the binding signal [7] was 1.15 fold enrichment (6-mer frequency, TF over GST control), the binding signal [8] was 1.28 fold enrichment (6-mer frequency, TF over GST control) and the binding signal [9] was 1 fold enrichment (6-mer frequency, TF over GST control). The binding signal [10] was 1.1 fold enrichment (6-mer frequency, TF over GST control), the binding signal [11] was 1.09 fold enrichment (6-mer frequency, TF over GST control) and the binding signal [12] was 1.1 fold enrichment (6-mer frequency, TF over GST control). For the same sequence, the binding signal [13] was 1.19 fold enrichment (6-mer frequency, TF over GST control), the binding signal [14] was 1.16 fold enrichment (6-mer frequency, TF over GST control) and the binding signal [15] was 1.12 fold enrichment (6-mer frequency, TF over GST control). The binding signal [16] was 1.09 fold enrichment (6-mer frequency, TF over GST control), the binding signal [17] was 1.17 fold enrichment (6-mer frequency, TF over GST control) and the binding signal [18] was 1.16 fold enrichment (6-mer frequency, TF over GST control).
